# Results from PMC7862700, “An all-to-all approach to the identification of sequence-specific readers for epigenetic DNA modifications on cytosine”.
# Tests used:
# Assay in all cases: DAPPL (digital affinity profiling via proximity ligation, sequencing); 10 mM Tris-HCl pH 7.5, 50 mM NaCl, 1 mM DTT, 4% glycerol, room temperature, 30 min; GST-TFs on glutathione beads, 16-mer random dsDNA library, 0.1% formaldehyde crosslink after washing; high values mean tight binding
# FLI1 = biological target: T1, FLI1 (Homo sapiens, UniProt Q01543 1-452); settings: protein: recombinant; tags: N-terminal GST; dsDNA, one strand shown
# T1 sequence: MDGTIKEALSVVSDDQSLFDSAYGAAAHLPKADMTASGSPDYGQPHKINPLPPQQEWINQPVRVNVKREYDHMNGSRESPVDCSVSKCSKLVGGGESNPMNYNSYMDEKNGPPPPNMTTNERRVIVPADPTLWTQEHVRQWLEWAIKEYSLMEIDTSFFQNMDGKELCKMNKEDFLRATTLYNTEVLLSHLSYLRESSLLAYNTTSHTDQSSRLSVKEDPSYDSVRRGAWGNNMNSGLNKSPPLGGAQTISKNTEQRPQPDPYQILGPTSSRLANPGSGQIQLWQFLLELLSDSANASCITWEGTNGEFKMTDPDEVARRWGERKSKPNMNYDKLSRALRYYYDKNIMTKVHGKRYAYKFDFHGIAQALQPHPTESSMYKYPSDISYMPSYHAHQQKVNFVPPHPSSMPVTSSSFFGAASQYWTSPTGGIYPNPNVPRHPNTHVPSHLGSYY
# Outline: (§1)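 A tag-only sample was pooled with DNA-barcoded human transcription factors that had been expressed in yeast as GST fusions and captured on glutathione beads. The pools were incubated for 30 min at room temperature with 200 nmole of a random double-stranded 16-mer DNA library in Tris/NaCl/DTT/glycerol buffer, then washed, crosslinked with 0.1% formaldehyde, proximity-ligated (BsaI/T4 ligase, 1 h, 37 °C), PCR-amplified and sequenced on an Illumina NextSeq500. Binding signal is each hexamer's read frequency for a factor divided by its frequency for the tag-only sample.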
# ELK1 = biological target: T2, ELK1 (Homo sapiens, UniProt P19419 1-428); settings: protein: recombinant; tags: N-terminal GST; dsDNA, one strand shown
# T2 sequence: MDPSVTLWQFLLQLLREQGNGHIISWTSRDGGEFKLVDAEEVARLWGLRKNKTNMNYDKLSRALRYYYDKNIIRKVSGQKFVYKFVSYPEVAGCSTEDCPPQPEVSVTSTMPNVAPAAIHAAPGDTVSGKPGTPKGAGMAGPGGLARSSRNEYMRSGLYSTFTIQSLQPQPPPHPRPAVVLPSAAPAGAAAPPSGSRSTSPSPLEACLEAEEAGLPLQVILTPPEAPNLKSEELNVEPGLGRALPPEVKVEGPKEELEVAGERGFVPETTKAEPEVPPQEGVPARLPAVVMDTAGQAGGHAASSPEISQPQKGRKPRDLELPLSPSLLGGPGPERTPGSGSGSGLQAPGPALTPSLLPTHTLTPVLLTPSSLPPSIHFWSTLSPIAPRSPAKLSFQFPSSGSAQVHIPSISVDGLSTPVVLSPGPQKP
# Outline: as §1
# GABPA = biological target: T3, GABPA (Homo sapiens, UniProt Q06546 1-454); settings: protein: recombinant; tags: N-terminal GST; dsDNA, one strand shown
# T3 sequence: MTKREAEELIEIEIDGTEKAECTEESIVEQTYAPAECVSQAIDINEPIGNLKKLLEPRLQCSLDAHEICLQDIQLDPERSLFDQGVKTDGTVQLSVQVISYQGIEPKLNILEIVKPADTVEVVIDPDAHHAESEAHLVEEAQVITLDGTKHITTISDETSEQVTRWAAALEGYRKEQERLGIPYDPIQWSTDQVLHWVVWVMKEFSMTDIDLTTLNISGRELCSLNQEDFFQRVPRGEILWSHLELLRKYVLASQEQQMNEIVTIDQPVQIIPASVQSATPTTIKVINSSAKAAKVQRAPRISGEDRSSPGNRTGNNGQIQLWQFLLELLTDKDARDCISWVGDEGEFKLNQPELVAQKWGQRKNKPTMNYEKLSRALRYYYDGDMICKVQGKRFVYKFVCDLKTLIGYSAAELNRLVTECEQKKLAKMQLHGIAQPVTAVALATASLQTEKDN
# Outline: as §1
# ERG = biological target: T4, ERG (Homo sapiens, UniProt P11308 1-479); settings: protein: recombinant; tags: N-terminal GST; dsDNA, one strand shown
# T4 sequence: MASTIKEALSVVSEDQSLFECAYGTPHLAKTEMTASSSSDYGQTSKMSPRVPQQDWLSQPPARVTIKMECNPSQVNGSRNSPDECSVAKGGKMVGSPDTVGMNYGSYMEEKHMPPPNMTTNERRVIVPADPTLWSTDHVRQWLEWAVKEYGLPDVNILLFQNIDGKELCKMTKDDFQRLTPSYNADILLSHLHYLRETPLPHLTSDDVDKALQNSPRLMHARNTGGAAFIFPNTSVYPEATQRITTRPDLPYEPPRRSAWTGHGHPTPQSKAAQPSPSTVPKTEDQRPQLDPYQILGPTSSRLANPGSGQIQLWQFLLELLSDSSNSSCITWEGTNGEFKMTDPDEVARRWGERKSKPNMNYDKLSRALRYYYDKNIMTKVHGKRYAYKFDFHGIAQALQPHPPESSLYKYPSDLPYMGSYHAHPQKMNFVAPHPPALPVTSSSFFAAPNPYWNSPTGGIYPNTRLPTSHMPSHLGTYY
# Outline: as §1
# ELF1 = ELF1 (Homo sapiens, UniProt P32519 1-619); settings: protein: recombinant; tags: N-terminal GST; dsDNA, one strand shown
# ELF1, sequence (P32519 whole entry): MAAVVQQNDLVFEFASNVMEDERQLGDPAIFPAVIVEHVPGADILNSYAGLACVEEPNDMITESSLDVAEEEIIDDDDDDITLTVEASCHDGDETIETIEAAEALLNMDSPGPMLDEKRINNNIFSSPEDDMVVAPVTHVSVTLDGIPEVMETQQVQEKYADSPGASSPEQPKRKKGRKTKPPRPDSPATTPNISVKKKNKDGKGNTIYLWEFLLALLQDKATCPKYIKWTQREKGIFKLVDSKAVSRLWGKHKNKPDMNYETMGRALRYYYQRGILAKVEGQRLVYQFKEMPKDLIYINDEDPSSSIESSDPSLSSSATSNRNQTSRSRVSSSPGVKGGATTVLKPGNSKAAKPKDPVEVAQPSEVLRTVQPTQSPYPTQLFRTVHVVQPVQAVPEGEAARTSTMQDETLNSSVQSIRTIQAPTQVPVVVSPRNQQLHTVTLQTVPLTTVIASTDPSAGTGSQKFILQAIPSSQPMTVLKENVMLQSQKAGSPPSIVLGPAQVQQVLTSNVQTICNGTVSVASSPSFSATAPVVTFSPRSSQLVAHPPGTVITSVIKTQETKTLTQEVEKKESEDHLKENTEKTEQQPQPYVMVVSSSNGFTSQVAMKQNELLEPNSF
# Outline: as §1
# EHF = biological target: T5, EHF (Homo sapiens, UniProt Q9NZC4 1-300); settings: protein: recombinant; tags: N-terminal GST; dsDNA, one strand shown
# T5 sequence: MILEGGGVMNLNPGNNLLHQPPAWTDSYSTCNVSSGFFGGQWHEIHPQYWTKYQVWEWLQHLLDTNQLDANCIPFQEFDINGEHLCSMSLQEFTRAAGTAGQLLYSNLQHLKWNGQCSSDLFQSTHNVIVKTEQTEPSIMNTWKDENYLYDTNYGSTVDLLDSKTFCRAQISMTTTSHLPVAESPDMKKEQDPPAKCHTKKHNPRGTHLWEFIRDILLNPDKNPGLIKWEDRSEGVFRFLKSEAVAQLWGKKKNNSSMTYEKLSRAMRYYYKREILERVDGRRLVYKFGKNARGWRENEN
# Outline: as §1
# SPI1 = SPI1 (Homo sapiens, UniProt P17947 1-270); settings: protein: recombinant; tags: N-terminal GST; dsDNA, one strand shown
# Outline: as §1
# SPIB = SPIB (Homo sapiens, UniProt Q01892 1-262); settings: protein: recombinant; tags: N-terminal GST; dsDNA, one strand shown
# SPIB, sequence (Q01892 whole entry): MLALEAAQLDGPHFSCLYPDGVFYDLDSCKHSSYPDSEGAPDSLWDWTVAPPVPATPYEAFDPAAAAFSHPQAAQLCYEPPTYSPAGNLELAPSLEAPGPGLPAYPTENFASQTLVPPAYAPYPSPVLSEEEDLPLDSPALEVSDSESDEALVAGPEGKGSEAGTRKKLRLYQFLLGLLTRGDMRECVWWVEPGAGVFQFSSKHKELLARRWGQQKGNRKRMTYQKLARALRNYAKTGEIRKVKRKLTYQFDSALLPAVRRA
# Outline: as §1
# ELK3 = biological target: T6, ELK3 (Homo sapiens, UniProt P41970 1-407); settings: protein: recombinant; tags: N-terminal GST; dsDNA, one strand shown
# T6 sequence: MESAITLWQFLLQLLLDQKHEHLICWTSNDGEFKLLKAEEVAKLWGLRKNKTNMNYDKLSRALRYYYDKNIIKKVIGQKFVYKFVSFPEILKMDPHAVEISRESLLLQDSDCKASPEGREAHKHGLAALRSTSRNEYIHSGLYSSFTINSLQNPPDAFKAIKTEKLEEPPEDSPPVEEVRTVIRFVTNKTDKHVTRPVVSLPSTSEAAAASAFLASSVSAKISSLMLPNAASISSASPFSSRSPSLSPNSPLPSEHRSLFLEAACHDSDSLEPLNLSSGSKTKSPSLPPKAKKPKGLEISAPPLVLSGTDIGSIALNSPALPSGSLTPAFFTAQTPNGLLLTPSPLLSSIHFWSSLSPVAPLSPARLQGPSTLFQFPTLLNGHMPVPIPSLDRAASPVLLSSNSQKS
# Outline: as §1
# FEV = biological target: T7, FEV (Homo sapiens, UniProt Q99581 1-238); settings: protein: recombinant; tags: N-terminal GST; dsDNA, one strand shown
# T7 sequence: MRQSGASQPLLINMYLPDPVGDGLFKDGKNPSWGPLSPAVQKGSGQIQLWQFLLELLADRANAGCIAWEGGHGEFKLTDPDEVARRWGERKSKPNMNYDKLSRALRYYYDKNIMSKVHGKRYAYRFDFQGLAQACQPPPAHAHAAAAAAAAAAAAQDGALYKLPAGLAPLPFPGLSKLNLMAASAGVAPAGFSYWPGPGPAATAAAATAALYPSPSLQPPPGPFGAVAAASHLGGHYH
# Outline: as §1
# ETV5 = ETV5 (Homo sapiens, UniProt P41161 1-510); settings: protein: recombinant; tags: N-terminal GST; dsDNA, one strand shown
# ETV5, sequence (P41161 whole entry): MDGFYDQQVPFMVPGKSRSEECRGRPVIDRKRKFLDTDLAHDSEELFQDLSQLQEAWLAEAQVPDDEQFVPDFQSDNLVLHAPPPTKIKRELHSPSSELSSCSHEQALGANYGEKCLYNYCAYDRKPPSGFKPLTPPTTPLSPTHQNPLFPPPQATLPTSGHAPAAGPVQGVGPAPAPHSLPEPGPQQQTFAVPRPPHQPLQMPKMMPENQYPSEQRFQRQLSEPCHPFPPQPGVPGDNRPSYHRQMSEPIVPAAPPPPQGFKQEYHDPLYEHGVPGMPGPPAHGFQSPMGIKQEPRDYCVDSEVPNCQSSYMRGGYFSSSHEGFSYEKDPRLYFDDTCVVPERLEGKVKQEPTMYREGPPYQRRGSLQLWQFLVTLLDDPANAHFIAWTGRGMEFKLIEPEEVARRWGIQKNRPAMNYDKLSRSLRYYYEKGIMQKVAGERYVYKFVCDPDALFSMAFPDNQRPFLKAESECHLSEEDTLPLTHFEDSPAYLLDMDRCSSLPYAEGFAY
# Outline: as §1
# HSF1 = HSF1 (Homo sapiens, UniProt Q00613 1-529); settings: protein: recombinant; tags: N-terminal GST; chain copies: 3; dsDNA, one strand shown
# HSF1, sequence (Q00613 whole entry): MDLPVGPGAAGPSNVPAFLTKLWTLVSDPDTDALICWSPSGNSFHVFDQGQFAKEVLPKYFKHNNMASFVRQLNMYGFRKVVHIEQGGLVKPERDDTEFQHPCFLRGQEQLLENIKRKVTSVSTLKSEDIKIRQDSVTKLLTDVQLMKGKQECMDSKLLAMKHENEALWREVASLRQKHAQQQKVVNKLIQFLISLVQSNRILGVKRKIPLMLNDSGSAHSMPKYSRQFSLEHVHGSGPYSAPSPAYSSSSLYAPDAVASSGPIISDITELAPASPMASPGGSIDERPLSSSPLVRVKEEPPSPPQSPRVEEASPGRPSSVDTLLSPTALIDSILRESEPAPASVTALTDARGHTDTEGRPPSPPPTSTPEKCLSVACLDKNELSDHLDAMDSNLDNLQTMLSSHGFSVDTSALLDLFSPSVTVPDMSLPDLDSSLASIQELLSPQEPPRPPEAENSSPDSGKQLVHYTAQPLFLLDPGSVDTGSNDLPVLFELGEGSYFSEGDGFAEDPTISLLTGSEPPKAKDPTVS
# Outline: as §1
# SPIC = biological target: T8, SPIC (Homo sapiens, UniProt Q8N5J4 1-248); settings: protein: recombinant; tags: N-terminal GST; dsDNA, one strand shown
# T8 sequence: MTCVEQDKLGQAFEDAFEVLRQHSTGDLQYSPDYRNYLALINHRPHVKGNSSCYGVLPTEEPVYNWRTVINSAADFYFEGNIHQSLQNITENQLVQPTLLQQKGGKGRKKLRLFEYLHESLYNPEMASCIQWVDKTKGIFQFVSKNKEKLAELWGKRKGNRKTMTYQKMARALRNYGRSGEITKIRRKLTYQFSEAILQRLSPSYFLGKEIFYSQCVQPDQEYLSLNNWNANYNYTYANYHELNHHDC
# Outline: as §1
# ELF4 = ELF4 (Homo sapiens, UniProt Q99607 1-663); settings: protein: recombinant; tags: N-terminal GST; dsDNA, one strand shown
# ELF4, sequence (Q99607 whole entry): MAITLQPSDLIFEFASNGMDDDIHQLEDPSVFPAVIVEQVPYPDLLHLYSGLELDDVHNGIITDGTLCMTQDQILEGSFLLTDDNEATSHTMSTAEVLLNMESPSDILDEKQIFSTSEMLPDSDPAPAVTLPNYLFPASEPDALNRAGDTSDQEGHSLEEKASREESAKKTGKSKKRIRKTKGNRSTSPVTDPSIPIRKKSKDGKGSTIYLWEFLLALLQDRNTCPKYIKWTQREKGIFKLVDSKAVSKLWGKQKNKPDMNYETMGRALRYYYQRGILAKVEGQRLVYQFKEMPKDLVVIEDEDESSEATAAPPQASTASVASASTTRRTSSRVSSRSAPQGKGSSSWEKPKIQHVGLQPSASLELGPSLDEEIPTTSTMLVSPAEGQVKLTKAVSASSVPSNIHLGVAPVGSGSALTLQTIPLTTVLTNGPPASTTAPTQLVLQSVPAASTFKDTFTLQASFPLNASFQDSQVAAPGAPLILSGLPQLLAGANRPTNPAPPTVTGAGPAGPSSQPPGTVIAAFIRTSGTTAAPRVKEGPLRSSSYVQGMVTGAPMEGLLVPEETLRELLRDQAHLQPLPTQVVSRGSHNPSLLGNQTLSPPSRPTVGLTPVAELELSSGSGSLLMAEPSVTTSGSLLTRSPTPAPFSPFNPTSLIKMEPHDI
# Outline: as §1
# ELK4 = biological target: T9, ELK4 (Homo sapiens, UniProt P28324-2 1-405); settings: protein: recombinant; tags: N-terminal GST; dsDNA, one strand shown
# T9 sequence: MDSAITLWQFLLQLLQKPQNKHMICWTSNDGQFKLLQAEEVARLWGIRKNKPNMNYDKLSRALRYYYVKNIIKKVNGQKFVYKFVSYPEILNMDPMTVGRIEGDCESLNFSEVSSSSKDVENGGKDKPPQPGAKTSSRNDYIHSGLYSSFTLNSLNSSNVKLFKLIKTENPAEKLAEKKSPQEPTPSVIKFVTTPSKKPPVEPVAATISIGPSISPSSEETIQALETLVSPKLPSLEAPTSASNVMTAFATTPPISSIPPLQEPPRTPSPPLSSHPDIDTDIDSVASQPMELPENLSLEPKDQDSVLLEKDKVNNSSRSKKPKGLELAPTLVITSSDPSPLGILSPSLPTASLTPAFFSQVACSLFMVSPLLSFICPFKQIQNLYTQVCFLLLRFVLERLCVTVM
# Outline: as §1
# ETV2 = biological target: T10, ETV2 (Homo sapiens, UniProt O00321 1-342); settings: protein: recombinant; tags: N-terminal GST; dsDNA, one strand shown
# T10 sequence: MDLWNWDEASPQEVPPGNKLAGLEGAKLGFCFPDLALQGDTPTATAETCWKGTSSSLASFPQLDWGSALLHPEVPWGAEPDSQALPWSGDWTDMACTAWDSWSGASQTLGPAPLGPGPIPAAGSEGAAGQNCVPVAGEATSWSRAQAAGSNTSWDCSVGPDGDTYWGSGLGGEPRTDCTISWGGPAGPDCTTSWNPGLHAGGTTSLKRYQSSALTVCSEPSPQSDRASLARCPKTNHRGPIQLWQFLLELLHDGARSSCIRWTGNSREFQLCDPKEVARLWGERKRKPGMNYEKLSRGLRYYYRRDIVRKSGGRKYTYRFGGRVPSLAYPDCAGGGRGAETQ
# Outline: as §1
# ELF3 = biological target: T11, ELF3 (Homo sapiens, UniProt P78545 1-371); settings: protein: recombinant; tags: N-terminal GST; dsDNA, one strand shown
# T11 sequence: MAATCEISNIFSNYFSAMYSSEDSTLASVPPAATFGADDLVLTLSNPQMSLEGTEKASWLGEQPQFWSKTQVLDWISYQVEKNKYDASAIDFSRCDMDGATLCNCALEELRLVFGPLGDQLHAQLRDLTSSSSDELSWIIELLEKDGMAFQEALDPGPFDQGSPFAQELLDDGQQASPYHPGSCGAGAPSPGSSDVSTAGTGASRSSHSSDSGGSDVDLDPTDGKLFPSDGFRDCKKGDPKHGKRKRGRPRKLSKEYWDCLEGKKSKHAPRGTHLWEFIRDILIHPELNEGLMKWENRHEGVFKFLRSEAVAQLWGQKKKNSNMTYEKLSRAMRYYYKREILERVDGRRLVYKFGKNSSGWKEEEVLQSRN
# Outline: as §1
# CRX = CRX (Homo sapiens, UniProt O43186 1-299); settings: protein: recombinant; tags: N-terminal GST; dsDNA, one strand shown
# CRX, sequence (O43186 whole entry): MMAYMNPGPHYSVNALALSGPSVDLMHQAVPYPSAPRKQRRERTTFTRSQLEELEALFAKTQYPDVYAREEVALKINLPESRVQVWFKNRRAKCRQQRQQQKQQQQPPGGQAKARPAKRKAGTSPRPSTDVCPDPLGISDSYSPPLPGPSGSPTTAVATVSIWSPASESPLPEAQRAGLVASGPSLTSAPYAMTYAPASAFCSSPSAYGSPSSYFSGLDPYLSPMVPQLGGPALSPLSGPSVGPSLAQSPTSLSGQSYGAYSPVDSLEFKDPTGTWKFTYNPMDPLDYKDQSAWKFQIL
# Outline: as §1
# ETV1 = ETV1 (Homo sapiens, UniProt P50549 1-477); settings: protein: recombinant; tags: N-terminal GST; dsDNA, one strand shown
# ETV1, sequence (P50549 whole entry): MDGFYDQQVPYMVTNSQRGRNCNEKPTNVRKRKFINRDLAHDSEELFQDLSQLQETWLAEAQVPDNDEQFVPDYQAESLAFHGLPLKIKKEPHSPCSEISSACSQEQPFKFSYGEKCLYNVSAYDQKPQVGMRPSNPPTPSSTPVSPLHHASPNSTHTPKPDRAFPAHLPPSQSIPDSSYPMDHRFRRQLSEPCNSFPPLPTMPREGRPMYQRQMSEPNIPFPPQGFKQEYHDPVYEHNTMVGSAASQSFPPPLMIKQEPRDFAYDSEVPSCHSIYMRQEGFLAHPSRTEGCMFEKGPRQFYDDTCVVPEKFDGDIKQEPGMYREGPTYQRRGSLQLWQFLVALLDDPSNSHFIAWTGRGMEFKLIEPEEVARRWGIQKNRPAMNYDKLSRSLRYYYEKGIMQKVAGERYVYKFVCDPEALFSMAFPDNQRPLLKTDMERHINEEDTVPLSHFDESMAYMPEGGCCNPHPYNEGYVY
# Outline: as §1
sequence,measurement,setting,value
TCCTCG,binding signal,FLI1,"1.6 fold enrichment (6-mer frequency, TF over GST control)"
same,binding signal,ELK1,"1.33 fold enrichment (6-mer frequency, TF over GST control)"
same,binding signal,GABPA,"1.47 fold enrichment (6-mer frequency, TF over GST control)"
same,binding signal,ERG,"1.42 fold enrichment (6-mer frequency, TF over GST control)"
same,binding signal,ELF1,"1.47 fold enrichment (6-mer frequency, TF over GST control)"
same,binding signal,EHF,"1.56 fold enrichment (6-mer frequency, TF over GST control)"
same,binding signal,SPI1,"1.46 fold enrichment (6-mer frequency, TF over GST control)"
same,binding signal,SPIB,"1.32 fold enrichment (6-mer frequency, TF over GST control)"
same,binding signal,ELK3,"1.49 fold enrichment (6-mer frequency, TF over GST control)"
same,binding signal,FEV,"1.37 fold enrichment (6-mer frequency, TF over GST control)"
same,binding signal,ETV5,"1.51 fold enrichment (6-mer frequency, TF over GST control)"
same,binding signal,HSF1,"1.54 fold enrichment (6-mer frequency, TF over GST control)"
same,binding signal,SPIC,"1.45 fold enrichment (6-mer frequency, TF over GST control)"
same,binding signal,ELF4,"1.51 fold enrichment (6-mer frequency, TF over GST control)"
same,binding signal,ELK4,"1.41 fold enrichment (6-mer frequency, TF over GST control)"
same,binding signal,ETV2,"1.66 fold enrichment (6-mer frequency, TF over GST control)"
same,binding signal,ELF3,"1.53 fold enrichment (6-mer frequency, TF over GST control)"
same,binding signal,CRX,"1.37 fold enrichment (6-mer frequency, TF over GST control)"
same,binding signal,ETV1,"1.65 fold enrichment (6-mer frequency, TF over GST control)"
